Data as given in PubChem BioAssay AID504408 (Broad Institute, 2011).
In all, about 300,000 compounds went through this assay and about 5,200 (1.7%) were called active. The sample holds actives, similar compounds and a random draw of the others, so the mix is not that of the screen. Unmarked numbers belong to inactive results.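 The calls were made as follows: active = mean replicate activation of at least 50% with a set share of replicates each reaching 50%; inconclusive = only one of those two conditions met; inactive = mean below 50% and too few replicates reaching it.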

Test: HSF-1 response element luciferase induction – NIH3T3-HGL cells, MG132 stress, luminescence, single point, primary screen (AID 504408);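 also: 0% = median of the neutral control wells and 100% = twice that signal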
Conditions: NIH3T3-HGL HSF-1 luciferase reporter, MG132, 8 h; at 9 µM; hits give high values; 100% = twice DMSO control signal

| Structure (SMILES) | activation |
| --- | --- |
| COc1ccc(C2CC(c3cccs3)=NN2c2ccccc2)cc1 (stereo not drawn) | 67.4% (active) |
| O=S(=O)(NCCCc1ccccc1)c1ccc(Br)cc1 | 11.6% |
| O=C(CSc1ccccn1)N1CCN(S(=O)(=O)c2ccc(Cl)cc2)CC1 | 9.98% |
| Cc1ccn2c(=O)nc(SCC(=O)NCc3ccc4c(c3)OCO4)nc2c1 | -9.78% |
| COc1ccc(NC(=O)CN(C)C(=O)Cc2coc3cc(C)c(C)cc23)cc1 | -0.425% |
| Cc1noc(C)c1/C=N/Nc1ccc2ccccc2n1 | 59.1% (active) |
| O=C1c2cccc3cc(Br)cc(c23)C(=O)N1Nc1ccccc1 | -9.54% |
| Cc1nc(-c2ccc(F)cc2)c(CC(=O)Nc2cccc(S(=O)(=O)N3CCOCC3)c2)s1 | 4.29% |
| COc1cccc(C(=O)NCCS(=O)(=O)NCC2CCCO2)c1 (stereo not drawn) | -6.64% |
| Cc1ccccc1NC(=O)COc1cccc2c1CCNC2=O | -1.52% |
| COc1cc(C(=O)OCc2ccc([N+](=O)[O-])cc2)cc(OC)c1OC | 12.4% |
| Nc1cc(N)nc(SCc2cccc(F)c2)n1 | 76.5% (active) |
| COc1cccc2sc(Nc3nc(C)c(C(C)=O)s3)nc12 | -3.69% |
| O=C(NCCS(=O)(=O)NCc1ccc(F)cc1)c1ccccc1 | 2.75% |
| O=C(Nc1ccc2c(c1)CCC2)c1ccc(Br)s1 | 71% (active) |
| COc1ccc(-c2csc3nc(-c4ccccc4F)oc(=O)c23)cc1OC | 164% (active) |
| c1c2c(cc3sc(N4CCCCC4)nc13)OCCO2 | -56.8% |
| N#C/C(=C(\O)C(F)(F)F)c1nnc2n1CCCCC2 | 55.4% (active) |
| Cc1cc(=O)oc2cc(NC(=O)C(C)Oc3ccccc3)ccc12 (stereo not drawn) | -3.4% |
| Cc1ccccc1NC(=O)C(C)OC(=O)CCC(=O)N(CC(C)C)c1c(N)n(CC(C)C)c(=O)[nH]c1=O (stereo not drawn) | -9.04% |
| Cc1cccc(OC(=O)c2sc3ncn(C)c(=O)c3c2C)c1 | 17.3% |
| O=C(/C=C/c1ccc([N+](=O)[O-])o1)NNC(=O)c1ccc(F)cc1 | 71.3% (active) |
| Cn1cc([N+](=O)[O-])c(C(=O)Nc2cnn(Cc3ccc(F)cc3)c2)n1 | 65.1% (active) |
| Cc1ccc(N2CCN(c3ccc([N+](=O)[O-])cn3)CC2)c(C)c1 | 14% |

| Structure (SMILES) | activation |
| --- | --- |
| CC(/C=N/NC(=O)c1ccncc1)=C\c1ccco1 | 27.6% |
| Cc1ccc(C)c(OCCC(=O)OCC(=O)NC(=O)NCc2ccccc2)c1 | -2.69% |
| CCN1CCN(C(=O)N(Cc2ccc(Cl)cc2)S(=O)(=O)c2ccc(C)cc2)CC1 | 0.289% |
| COc1ccc(C2CC(c3ccc([N+](=O)[O-])cc3)=NN2C(C)=O)cc1 (stereo not drawn) | 22% |
| CCOC(=O)C1C(=O)C=C(c2ccc(OC)cc2)CC1c1ccco1 (stereo not drawn) | 285% (active) |
| O=C(c1ccncc1)N1CCN(c2ccc3ccccc3n2)CC1 | -4.23% |
| Cc1ccc(Cn2c(C)nc3c(c2=O)c2nc4ccccc4nc2n3Cc2ccco2)cc1 | 100% (active) |
| Cc1cc(C)c(C#N)c(SCc2[nH]nc3c2C(c2ccccc2)C(C#N)=C(N)O3)n1 (stereo not drawn) | 64% (active) |
| O=C(OCc1nnc(-c2ccccc2)o1)c1cc(=O)[nH]c2ccccc12 | -8.33% |
| CCCCCN(C(=O)CCC(=O)OCCOc1ccc(OC)cc1)c1c(N)n(CCCC)c(=O)[nH]c1=O | 2.74% |
| O=C(Nn1c(-c2ccccc2)nc2ccccc2c1=O)c1ccc([N+](=O)[O-])cc1 | 19.1% |
| Cc1nc(-c2ccc(F)cc2)c(CC(=O)Nc2cc(S(=O)(=O)N3CCCCC3)ccc2C)s1 | 44.2% |
| O=C(/C=C/c1ccc2c(c1)OCO2)NCc1cn2cc(Cl)ccc2n1 | 1.53% |
| Cc1cccc(C)c1OCC(=O)NC(Cc1c[nH]c2ccccc12)C(=O)O (stereo not drawn) | 0.58% |
| N#Cc1c(N)n(CCOC(=O)c2ccc(Cl)cc2)c2nc3ccccc3nc12 | 26.8% |
| CC(=O)NCCc1nc2cc(NC(=O)c3ccccc3)ccc2n1C | -16.5% |
| CC(=NCc1ccco1)c1c(C(F)(F)F)[nH]n(-c2nc3ccccc3s2)c1=O | -45.7% |
| Oc1ccccc1C1=NN(c2ccccc2)C(c2ccccc2)C1 (stereo not drawn) | 0.471% |
| CN(c1cccc(NC(=O)c2ccc(CN3CCc4ccccc4C3)cc2)c1)S(C)(=O)=O | 21.2% |
| COC(=O)c1sccc1NC(=O)c1ccc(Cl)cc1 | 12.5% |
| S=C(Nc1cccc(Cl)c1)Nc1ccc2c(c1)OCCO2 | 5.58% |
| COc1ccccc1-n1ccnc(SCC(=O)NC2CCCCC2)c1=O | -0.123% |
| OCCN1CCN(C(=S)c2ccc(-c3ccccc3)cc2)CC1 | -5.27% |
| COc1cccc(N2CC(C(=O)NCc3n[nH]c(=O)c4ccccc34)CC2=O)c1 (stereo not drawn) | 8.81% |

| Structure (SMILES) | activation |
| --- | --- |
| Cn1c(SCC(=O)c2ccccc2)ncc(C(=O)Nc2ccc(F)cc2)c1=O | 9.37% |
| CCC(=O)c1ccc(OCC(=O)OCC(=O)NC2CCCCCC2)cc1 | -11.2% |
| O=c1oc(/C=C/c2ccccc2)nc2ccccc12 | -13.5% |
| NC(=O)c1ccsc1NC(=O)c1ccco1 | 26.5% |
| CCOC(=O)c1ccc(Nc2cc3ccccc3c(=O)[nH]2)cc1 | -14.6% |
| Cc1ccc(Cc2nc(-c3cccc(C)c3)no2)cc1 | 17.5% |
| CCN(CC(=O)Nc1cc(Cl)ccc1C)C(=O)CN1C(=O)NC2(CCCC2)C1=O | -8.94% |
| Cc1ccc(NC(=O)c2cccs2)cc1S(=O)(=O)N(C)C | -11.9% |
| O=C1CCc2cc(S(=O)(=O)Nc3ccc(C(F)(F)F)cc3)cc3c2N1CC3 | 15.1% |
| O=C(C(=O)N1CCc2ccccc2C1)N1CCc2ccccc2C1 | 2.97% |
| Cc1nn(-c2ccccc2)c2sc(C(=O)N(Cc3ccco3)C(C)C(=O)NC(C)(C)C)cc12 (stereo not drawn) | 91.4% (active) |
| COc1ccc(C(=O)Nc2ccnn2C2CCN(Cc3ccncc3)CC2)cc1 | 0.31% |
| COc1ccc(CC(=O)N/N=C/c2cc([N+](=O)[O-])cc(Br)c2O)cc1 | -6.91% |
| COc1cc(NC(=O)c2cc([N+](=O)[O-])ccc2Br)ccc1NC(=O)c1ccco1 | 111% (active) |
| COc1ccccc1NC(=O)COC(=O)c1ccccc1SCC(=O)N1CCCC1 | -2.69% |
| C=CCOc1ccc(/C=C/C(=O)OCC(=O)NCC2CCCO2)cc1 (stereo not drawn) | -21.7% |
| O=C(CSc1nnc2scc(-c3ccc(F)cc3)n12)NCc1ccco1 | -1.83% |
| Cn1nc(C(F)(F)F)cc1-c1ccc(/C=C(\C#N)C(=O)c2cccc(C(F)(F)F)c2)s1 | 65.6% (active) |
| CCOC(=O)c1c(C)nc2c(c1C)c(=O)oc1ccccc12 | 36.6% |
| O=C(CSc1n[nH]c(-c2cccs2)n1)N1CCCCC1 | -14% |
| Cc1ccc(S(=O)(=O)n2cccc2CO)cc1 | 3.66% |
| Cc1ccc(S(=O)(=O)NCCSc2ccccc2)cc1[N+](=O)[O-] | -0.244% |
| COc1ccccc1CCNC(=O)CN1C(=O)NC2(CCCC2)C1=O | -21.2% |
| O=C(CNC(=O)C12CC3CC(CC(C3)C1)C2)OCC(=O)N1CCCCC1 | 10.8% |

| Structure (SMILES) | activation |
| --- | --- |
| COc1cccc(NC(=S)NCc2ccccn2)c1 | 15.3% |
| c1ccc(CN=C2Nc3ccccc3CS2)nc1 | 58% (active) |
| CCN(CC(=O)Nc1cccc(S(=O)(=O)N2CCCCC2)c1)Cc1ccccc1 | 0.93% |
| O=C(COC(=O)c1ccc([N+](=O)[O-])cc1Cl)NC(=O)c1ccccc1 | -8.14% |
| CS(=O)(=O)c1ccc(Cl)c(NC(=O)Nc2ccccc2)c1 | -2.82% |
| CSc1ccc(S(=O)(=O)NCC(=O)OCC(=O)NC2(C#N)CCCCC2)cc1[N+](=O)[O-] | 1.77% |
| COc1ccc(S(=O)(=O)N2CCOCC2)cc1NC(=O)CSc1ncnc2ccccc12 | 72.7% (active) |
| CCOC(=O)N1CCN(C(c2cccnc2)c2ccc3cccnc3c2O)CC1 (stereo not drawn) | 67.9% (active) |
| Cc1ccc(-c2nn(-c3ccccc3)cc2C(=O)NCCCN2CCCC2=O)cc1 | -4.32% |
| CCOC(=O)c1cc(NC(=O)c2cccnc2)ccn1 | -78.8% |
| Cc1ccc(-c2nn(-c3ccc(F)cc3)cc2C(=O)NCC(c2cccs2)N2CCOCC2)cc1 (stereo not drawn) | -1.83% |
| COc1cccc(N(CC(=O)Nc2cccc(N(C)S(C)(=O)=O)c2)S(C)(=O)=O)c1 | 12.3% |
| CC(=O)Nc1cccc(C(=O)OCC(=O)NCc2cc(C)c(O)c(C)c2)c1 | 3.6% |
| Cc1nn(-c2ccccc2)c(Cl)c1/C=C/C(=O)c1ccc(O)cc1 | 76.9% (active) |
| Cc1ccc(NC(=O)c2cnc(SCC(=O)NCC3CCCO3)n(C)c2=O)cc1 (stereo not drawn) | 7.91% |
| O=C(Nc1cccc2c1CCCC2)c1ccc(F)cc1 | -3.19% |
| O=C(COC(=O)Cn1[nH]c(=O)c2ccccc2c1=O)Nc1c(Cl)cccc1C(F)(F)F | -2.68% |
| COc1ccc(C(=O)N2CC3(C)CC2CC(C)(C)C3)cc1OC (stereo not drawn) | -7.35% |
| COc1ccc(Cl)cc1NC(=O)CN(C)C(=O)c1cc2ccccc2cc1OC | 21% |
| CC(=O)Nc1ccc(Nc2nc3c(S(=O)(=O)c4ccc(C)c(C)c4)nnn3c3ccccc23)cc1 | 74.4% (active) |
| CC1CCN(c2ccc(-c3ccc(NC(=O)c4ccco4)cc3)nn2)CC1 | -39.2% |
